# Laboratory results reported in PubChem BioAssay.
# The source made the active and inactive calls. The rule behind the calls is not given here.
# Biological target: Pantothenate synthetase (Mycobacterium tuberculosis (strain ATCC 25618 / H37Rv)) (UniProt P9WIL5)
# Assay: Recombinant Mtb pantothenate synthetase (PanC) inhibitors, coupled enzyme, confirmatory (AID 375);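 note: 0% = full reaction with vehicle and 100% = no enzyme background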
# Conditions: coupled enzyme assay; at 10 µM, hits give high values
# Pantothenate synthetase (Mycobacterium tuberculosis (strain ATCC 25618 / H37Rv)), sequence (P9WIL5 whole entry, looked up): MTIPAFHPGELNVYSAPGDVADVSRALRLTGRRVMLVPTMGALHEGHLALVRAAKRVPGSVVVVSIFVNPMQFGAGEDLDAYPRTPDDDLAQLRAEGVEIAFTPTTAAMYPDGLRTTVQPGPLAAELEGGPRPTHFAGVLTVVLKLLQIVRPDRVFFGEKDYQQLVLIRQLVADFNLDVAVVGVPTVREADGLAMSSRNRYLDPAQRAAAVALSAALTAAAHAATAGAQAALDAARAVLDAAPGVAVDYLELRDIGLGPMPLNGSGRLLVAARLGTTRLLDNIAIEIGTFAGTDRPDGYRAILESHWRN
row,Structure (SMILES),inhibition
1,O=C(CN1C(=O)CSC1=O)N1CCc2ccccc2C1,3% (inactive)
2,COc1ccc(CNc2nc3nc(C)c(Cl)c(C)n3n2)cc1OC,6% (inactive)
3,CC(=O)N1CCC(N(C(=O)Nc2ccc(C)c(C)c2)C2CCCC2)CC1,0% (inactive)
4,c1ccc(CN2CCN(CCCNc3ccc4nnc(-c5ccccc5)n4n3)CC2)cc1,10% (inactive)
5,Cc1sc2ncnc(OCC(=O)N3CCN(S(=O)(=O)c4ccc(Cl)cc4)CC3)c2c1C,0% (inactive)
6,CCOC(=O)CSc1nnc(NC(=O)c2cccc(S(=O)(=O)N3CCCCC3)c2)s1,5% (inactive)
7,Cc1nnc(SCC(=O)N2CCC(C(N)=O)CC2)s1,0% (inactive)
8,COc1cccc(-c2nnc3sc(C4CCCCC4)nn23)c1,4% (inactive)
9,O=c1n(CCCN2CCN(c3cccc(Cl)c3)CC2)nc2ccccn12,0% (inactive)
10,Cc1ccc(C)n1NC(=O)c1ccco1,0% (inactive)
11,CCOCCCNC(=O)C1CCC(CNS(=O)(=O)c2cccc3nsnc23)CC1 (centres undefined),1% (inactive)
12,CCCC(=O)N=C1SC2CS(=O)(=O)CC2N1c1ccc(CC)cc1 (centres undefined),0% (inactive)
13,CCNS(=O)(=O)c1c(C)cc(N2CCCC2=O)cc1C,6% (inactive)
14,O=C(NCCCN1CCN(c2cccc(Cl)c2)CC1)c1ccc(N2CCCC2=O)cc1,1% (inactive)
15,Cc1cc(C)cc(NS(=O)(=O)c2ccc3[nH]cc(C(=O)NCc4ccco4)c(=O)c3c2)c1,0% (inactive)
16,COc1ccc2nc(S(=O)Cc3ncc(C)c(OC)c3C)[nH]c2c1 (centres undefined),4% (inactive)
17,Cn1c(=O)c2c(nc(NCc3ccccc3)n2CCCc2ccccc2)n(C)c1=O,0% (inactive)
18,O=C(c1ccc(Cl)s1)N1CCN(c2nc3ccccc3s2)CC1,6% (inactive)
19,CCC1CCCCN1C(=O)CSc1nnc(-c2ccco2)o1 (centres undefined),1% (inactive)
20,Nc1ccc(C(=O)OCCCc2nc3ccccc3[nH]2)cc1,3% (inactive)

row,Structure (SMILES),inhibition
1,O=C(Nc1ccc(F)cc1)N(CCCN1CCOCC1)Cc1cc2cc3c(cc2[nH]c1=O)OCO3,6% (inactive)
2,N#Cc1c(/N=C/c2cccs2)sc2c1CCCCC2,0% (inactive)
3,Cc1sc2ncn3ncnc3c2c1C,0% (inactive)
4,CCCCCn1c(=O)[nH]c2cc(C(=O)NCCCN3CCCCC3)ccc2c1=O,3% (inactive)
5,Cn1c(=O)n(Cc2ccccc2)c(=O)c2c1nc(NCC1CCCO1)n2Cc1ccccc1 (centres undefined),0% (inactive)
6,c1ccc(-c2noc(C34CC5CC(CC(C5)C3)C4)n2)nc1,6% (inactive)
7,CCc1nnc(NC(=O)C2Cc3ccccc3CN2S(=O)(=O)c2cccs2)s1 (centres undefined),1% (inactive)
8,COc1ccccc1C(=O)Nc1ccc(S(=O)(=O)N2CCCC2)cc1,4% (inactive)
9,COc1cc2[nH]c(=O)n(CCC(=O)N3CCc4ccccc4C3)c(=O)c2cc1OC,0% (inactive)
10,Nc1nnc(-c2cccc(Cl)c2Cl)c(N)n1,2% (inactive)
11,CC(C)OC(=O)c1cc(NC(=O)C2C3CCC(O3)C2C(=O)O)cc(C(=O)OC(C)C)c1 (centres undefined),0% (inactive)
12,O=C(NCC(=O)N(CCc1ccccc1)C(C(=O)NC1CCCC1)c1cccnc1)c1ccco1 (centres undefined),3% (inactive)
13,COCCOC(=O)c1[nH]c2c(c1C)C(=O)CC(c1ccc(N(C)C)cc1)C2 (centres undefined),0% (inactive)
14,CCN(CCCNC(=O)CC1Oc2ccc(C)cc2NC1=O)Cc1ccccc1 (centres undefined),0% (inactive)
15,CCC(C)(C)NC(=O)CN(Cc1ccc2c(c1)OCO2)C(=O)CCC(=O)Nc1ccccn1,3% (inactive)
16,CCCC(=O)N1c2ccccc2NC2=C(C(=O)CCC2)C1c1ccc(F)cc1 (centres undefined),5% (inactive)
17,CN(CCc1ccccn1)c1ncnc2[nH]ncc12,0% (inactive)
18,COc1ccc2c(c1)Sc1ccccc1N2CCN(C)C,3% (inactive)
19,O=C(Cn1cnc2c(nnn2-c2ccc(F)cc2)c1=O)NCc1ccco1,0% (inactive)
